Assay results: PubChem BioAssay (NCATS)
Results filed as inconclusive are left out. A call without a number means that no potency is given here. The source made the active and inactive calls. Calls follow the shape of the dose curve; as a rule, active = well fitted inhibition curve with a large enough effect; inconclusive = small, poorly fitted or top-dose-only effect; inactive = flat fitted curve, though single readings scatter. Where a SMILES comes first, the peptide text is derived from it. [ ]: non-standard residue; d: D form. dPhe(4-Cl) = N[C@H](Cc1ccc(Cl)cc1)C(=O)O; d2Nal = N[C@H](Cc1ccc2ccccc2c1)C(=O)O; dCit = NC(=O)NCCC[C@@H](N)C(=O)O; d3Pal = N[C@H](Cc1cccnc1)C(=O)O

Assay: Primary qHTS for inhibitors of nuclear receptor binding SET domain protein 2 (NSD2) in an isogenic RCH-ACV NSD2 p.E1099K mutant (9B) (AID 1645876); also: nearly all actives have a fitted effect of over 70% in size
Conditions: RCH-ACV (leukaemia line) NSD2 E1099K (9B) viability, CellTiter-Glo, 72 h; series mostly up to 44.9 µM
Potency is read from the fitted curve at half-maximal effect.

With Cc1c(CN2CCN(C(=O)C(C)O)CC2)sc2c(N3CCOCC3)nc(-c3cnc(N)nc3)nc12 (centres undefined) as the molecule, how does the Potency read?
Its Potency is 57.8 nM (active).

For C[C@@H]1C(=O)O[C@H]2[C@H](O)C34[C@H]5C[C@@H](C(C)(C)C)C36[C@@H](OC(=O)[C@@H]6O)O[C@@]4(C(=O)O5)[C@@]12O (some centres undefined), which Potency is on record?
Its Potency is “inactive”.

For CC(C)=CCC/C(C)=C/CO[C@@H]1O[C@H](CO)[C@@H](O)[C@H](O)[C@H]1O, which Potency is on record?
Its Potency is “inactive”.

Which Potency does the source give for COc1ccc(C[C@H](N)C(=O)N[C@@H]2[C@H](O)[C@H](n3cnc4c(N(C)C)ncnc43)O[C@@H]2CO)cc1 here?
The Potency was 325 nM (active).

With C=C1C(O)CC2C(C(=O)O)=COC(O[C@@H]3O[C@H](COC(=O)/C=C/c4ccc(O)cc4)[C@@H](O)[C@H](O)[C@H]3O)C12 (some centres undefined) as the molecule, how does the Potency read?
Its Potency is “inactive”.

Which Potency does the source give for CCn1cc(NC(=S)Nc2cc(Cl)ccc2OC)c(C(N)=O)n1 here?
Its Potency is “inactive”.

For CC(=O)N[C@H](Cc1ccc2ccccc2c1)C(=O)N[C@H](Cc1ccc(Cl)cc1)C(=O)N[C@H](Cc1cccnc1)C(=O)N[C@@H](CO)C(=O)N[C@@H](Cc1ccc(O)cc1)C(=O)N[C@H](CCCNC(N)=O)C(=O)N[C@@H](CC(C)C)C(=O)N[C@@H](CCCN=C(N)N)C(=O)N1CCC[C@H]1C(=O)N[C@H](C)C(N)=O (Ac-[d2Nal][dPhe(4-Cl)][d3Pal]SY[dCit]LRP[dA]-NH2), which Potency is on record?
The Potency was “inactive”.

Which Potency does the source give for COc1cc(-c2ncn(/C=C\C(=O)OC(C)C)n2)cc(C(F)(F)F)c1 here?
The Potency was 129 nM (active).

For COC(=O)CC(C)(O)CC(=O)OCc1ccc(O[C@@H]2O[C@H](CO)[C@@H](O)[C@H](O)[C@H]2O)cc1 (some centres undefined), which Potency is on record?
The Potency was “inactive”.

Which Potency does the source give for O=C(N/N=C/c1ccc(O)c(O)c1)c1cc2ccccc2cc1O here?
The Potency was 6820 nM (active).

With C=C[C@H]1C(O[C@@H]2O[C@H](CO)[C@@H](O)[C@H](O)[C@H]2O)OC=C2C(=O)N3CCc4c([nH]c5ccccc45)C3CC21 (some centres undefined) as the molecule, how does the Potency read?
Its Potency is “inactive”.

Which Potency does the source give for COc1c/c(=C2\C=c3ccccc3=N2)[nH]/c1=C\c1[nH]c(C)cc1C here?
Its Potency is 5780 nM (active).

For CC1CCC2(OC1)OC1CC3C4CC=C5CC(O)CC(O[C@@H]6OC[C@@H](O)[C@H](O)[C@H]6O)C5(C)C4CCC3(C)C1(O)C2C (some centres undefined), which Potency is on record?
Its Potency is “inactive”.

For C[C@@H]1CC[C@]2(C(=O)O[C@@H]3O[C@H](CO)[C@@H](O)[C@H](O)[C@H]3O)CC[C@]3(C)C(=CCC4[C@@]5(C)C[C@@H](O)[C@H](O)[C@@](C)(C(=O)O[C@H]6[C@H](O)C[C@@]7(C)C(CC[C@]8(C)C7CC=C7[C@H]9[C@](C(=O)O[C@@H]%10O[C@H](CO)[C@@H](O)[C@H](O)[C@H]%10O)(CC[C@@H](C)[C@@]9(C)O)CC[C@]78C)[C@@]6(CO)C(=O)O)C5CC[C@]43C)[C@@H]2[C@]1(C)O (some centres undefined), which outcome is on record?
Its outcome is “inactive [at 9.23 µM]”.

With CC1(C)CC[C@]2(C(=O)O)CC[C@]3(C)C(=CCC4[C@@]5(C)C[C@@H](O)[C@H](O)C(C)(C)C5CC[C@]43C)C2C1 (some centres undefined) as the molecule, how does the Potency read?
The Potency was “inactive”.

For C[C@H](C/C=C/C(C)(C)O)[C@H]1CC[C@@]2(C)[C@@H]3[C@@H](O[C@@H]4O[C@H](CO)[C@@H](O)[C@H](O)[C@H]4O)C=C4C(CC[C@H](O)C4(C)C)[C@]3(C=O)CC[C@]12C (some centres undefined), which Potency is on record?
The Potency was “inactive”.

With CC(C)[C@H]1CC[C@@]2(O)COC(=O)[C@H]2[C@@H]1/C=C(\CO)C(=O)O as the molecule, how does the Potency read?
The Potency was “inactive”.

With C=C1CCCC2(C)CC3(OC)OC(=O)C(C)=C3CC12 (centres undefined) as the molecule, how does the Potency read?
Its Potency is “inactive”.

With CC1=C(C(=O)O[C@@H]2O[C@H](COC3OCC(O)C(O)C3O)[C@@H](O)[C@H](O)[C@H]2O)C(C)(C)CCC1 (some centres undefined) as the molecule, how does the Potency read?
Its Potency is “inactive”.

With CC(C)(O)c1ccc2c(c1)C(O)C[C@H]1[C@](C)(C(=O)O)CCC[C@]21C (some centres undefined) as the molecule, how does the Potency read?
Its Potency is “inactive”.

With C[C@@]12C[C@]3(O)O[C@H](O1)[C@]1(COC(=O)c4ccccc4)[C@H]3C[C@@]12O[C@@H]1O[C@H](CO)[C@@H](O)[C@H](O)[C@H]1O as the molecule, how does the Potency read?
Its Potency is “inactive”.

For COC(=O)c1ccnc(-c2cc(C(=O)NCCc3ccccc3)ccn2)c1, which Potency is on record?
The Potency was “inactive”.

Which outcome does the source give for C[C@@H]1O[C@@H](O[C@H]2[C@H](O)[C@@H](O[C@@H]3O[C@H](CO)[C@@H](O)[C@H](O[C@@H]4O[C@H](CO)[C@@H](O)[C@H](O)[C@H]4O)[C@H]3O)[C@H](O[C@H]3CC[C@@]4(C)C(=CC[C@@H]5C4CC[C@@]4(C)C5C[C@@H]5OC6(CC[C@@](C)(CO[C@@H]7O[C@H](CO)[C@@H](O)[C@H](O)[C@H]7O)O6)[C@@H](C)[C@@H]54)C3)O[C@@H]2CO)[C@H](O)[C@H](O)[C@H]1OC1OC(CO)C(O)C(O)C1O (some centres undefined) here?
Its outcome is “inactive [at 9.23 µM]”.

For COc1c2c(c(CO)c3c1C(=O)OC3)OC1(C)CCC3(O)C(C)(C)OC(=O)CCC3(C)C1C2 (centres undefined), which Potency is on record?
Its Potency is “inactive”.

For COc1cc(C(=O)O)ccc1OC1OC(CO)C(O)C(O)C1O (centres undefined), which Potency is on record?
Its Potency is “inactive”.

With OC[C@H]1O[C@@H](O[C@H]2[C@H](OCc3ccccc3)O[C@H](CO[C@@H]3OC[C@@H](O)[C@H](O)[C@H]3O)[C@@H](O)[C@@H]2O)[C@H](O)[C@@H](O)[C@@H]1O as the molecule, how does the Potency read?
The Potency was “inactive”.

Which Potency does the source give for CC(C)=CCC[C@](C)(O[C@@H]1O[C@H](CO)[C@@H](O)[C@H](O)[C@H]1O)[C@H]1CC[C@]2(C)[C@@H]1[C@H](O)CC1[C@@]3(C)CC[C@H](O)C(C)(C)C3[C@@H](O[C@@H]3O[C@H](CO)[C@@H](O)[C@H](O)[C@H]3O)C[C@]12C (some centres undefined) here?
The Potency was “inactive”.

For CC1COC2(OC3CC4C5CC(O[C@@H]6O[C@H](C)[C@@H](O[C@@H]7O[C@@H](C)[C@H](O)[C@@H](O)[C@H]7O)[C@H](O)[C@H]6O)C6CC(O)CCC6(C)C5CCC4(C)C3C2C)C(O)C1 (some centres undefined), which Potency is on record?
Its Potency is “inactive”.

With C=C1[C@H](OC(C)=O)[C@H]2[C@@H](OC(C)=O)[C@](C)(OC(C)=O)C[C@]2(OC(C)=O)C(=O)[C@H](C)/C=C/C(C)(C)C(=O)[C@H](OC(=O)C(C)CC)[C@H]1OC(C)=O (some centres undefined) as the molecule, how does the Potency read?
Its Potency is “inactive”.

For CC1=CCC(C(C)(C)O[C@@H]2O[C@H](CO[C@@H]3O[C@@H](C)[C@H](O)[C@@H](O)[C@H]3O)[C@@H](O)[C@H](O)[C@H]2O)CC1 (some centres undefined), which Potency is on record?
The Potency was “inactive”.

Which Potency does the source give for CC1CC(O)C2(OC1=O)OC1C(O)C3C4CCC5CC(OC6OC(CO)C(O)C(O)C6OC6OC(C)C(O)C(O)C6O)CCC5(C)C4CCC3(C)C1C2C (centres undefined) here?
Its Potency is “inactive”.

With COC(=O)C[C@H]1C(C)(C)[C@H](OC(=O)C(C)C)[C@@]2(O)C(=O)[C@]1(C)C1CC[C@]3(C)C(CC(=O)O[C@H]3c3ccoc3)[C@]13O[C@@H]32 (some centres undefined) as the molecule, how does the Potency read?
The Potency was “inactive”.

Which Potency does the source give for C=C1CN(Cc2ccc(C(=O)Nc3ccccc3N)cc2)C(=O)c2ccccc21 here?
The Potency was 230 nM (active).

For CC[C@H](C)[C@H](NC(=O)[C@H]([C@@H](C)CC)N(C)C(C)=O)C(=O)N[C@H](C(=O)N[C@@H](CC(C)C)C(=O)[C@@]1(C)CO1)[C@@H](C)O, which Potency is on record?
The Potency was 12.9 nM (active).

Which Potency does the source give for CC1CCC2(C(=O)O)CCC3(C)C(=CCC4C5(C)CCC(O)C(C)(CO)C5CCC43C)C2C1(C)O (centres undefined) here?
Its Potency is “inactive”.

For CC(=O)N[C@H]1[C@H](O[C@H]2CC[C@@]3(C)C(CC[C@]4(C)C3CC=C3[C@@H]5CC(C)(C)CC[C@]5(C(=O)OC5OCC(O)C(O)C5O)CC[C@]34C)C2(C)C)O[C@H](COC2OC(C)C(O)C(OC3OC(C)C(O)C(O)C3O)C2O)[C@@H](O)[C@@H]1O (some centres undefined), which outcome is on record?
The outcome was “inactive [at 9.23 µM]”.

With CC1C(=O)CC2C3CCC(C(=O)O)C12CC3(C)CO (centres undefined) as the molecule, how does the Potency read?
The Potency was “inactive”.

Which Potency does the source give for CC(C)=CC/C=C(\C)[C@H]1CC[C@]2(C)[C@@H]1[C@H](O)C[C@@H]1[C@@]3(C)CC[C@H](O)C(C)(C)[C@@H]3[C@@H](O[C@@H]3O[C@H](CO)[C@@H](O)[C@H](O)[C@H]3O)C[C@]12C here?
Its Potency is “inactive”.

For CC(=O)O[C@@H]1C[C@@H](OC(C)=O)C(C)(C)/C=C/[C@H](C)[C@H](OC(C)=O)[C@@]2(O)C[C@H](C)[C@H](OC(=O)c3ccccc3)[C@@H]2/C=C/1C, which Potency is on record?
The Potency was “inactive”.
